The list is not random: actives were taken first. Their share in the collection is about 2.9%.
Vif inh: inhibitors of HIV Vif. HEK293T cells, Vif self-association by quenched fluorescence, imaging, 24 h. AID 602346. inhibition, % at 7.49 µM. hit rate 0.35% among 340,000; in the data active = inhibition above about 50%, passing the limit was not always enough; inconclusive = no clear call, values can overlap the other calls; inactive = below about 31%
Glyco luc inh: blocks N-linked glycosylation in D54 reporter cells | hit rate 0.23% among 360,000 | AID 588692 | D54 ERlucT glycosylation luciferase reporter, 24 h; percent of 100 nM tunicamycin response | reporter increase, % at 12.5 µM;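 active = mean luciferase reporter signal, scaled so untreated is 0 and the glycosylation-blocking control 100, at or above a set limit in every replicate; inconclusive = mean reaches the limit but not every replicate does; inactive = mean below the limit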;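 also: luciferase carries N-glycosylation sites so blocking glycosylation raises the light; 0% = median of neutral control wells and 100% = median of 100 nM tunicamycin wells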
MITF act: activators of MITF-driven TRPM1 promoter activity in SK-MEL-5 cells; AID 588334; activation, % at 12.5 µM; hit rate 0.75% among 300,000; SK-MEL-5 TRPM1-promoter luciferase, 24 h; % of positive control, neutral wells = 0;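 active = mean activation of at least 80% with every replicate also reaching 80%; inconclusive = mean reaches 80% but some replicate falls short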;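 also: 0% = neutral control wells and 100% = parthenolide positive control wells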
Wnt bcat act: activators of Wnt/beta-catenin signaling. Wnt/beta-catenin reporter cell assay, activator, plate reader. activation, % at 9.35 µM. hit rate 1.2% among 300,000. AID 743398; in the data active = activation above about 30%, passing the limit was not always enough; inconclusive = no clear call, values can overlap the other calls;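 also: 0% = neutral control wells and 100% = positive control wells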
esBAF inh: blocks esBAF chromatin remodeling in mouse ES cells. Bmi1-luciferase knock-in reporter, 24 h; 100% = twice the neutral-well signal. reporter increase, % at 12.5 µM. hit rate 2% among 350,000. AID 602393; in the data active = activation above about 40%; inconclusive = no clear call, values can overlap the other calls;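 also: 0% = median of the plate's neutral control wells and 100% = double that signal; a rise in the Bmi1 reporter signal indicates esBAF inhibition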
PvdQ acylase: P. aeruginosa PvdQ acylase inhibition; purified PvdQ acylase, fluorescence plate reader; inhibition, % at 10 µM; hit rate 0.063% among 340,000; in the data active = inhibition above about 30%, passing the limit was not always enough; inconclusive = no clear call, values can overlap the other calls;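 also: 0% = vehicle neutral wells and 100% = reference inhibitor wells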
* hit, by the source's call; ? = inconclusive; · = not tested or not shown.

SMILES | Vif inh | Glyco luc inh | MITF act | Wnt bcat act | esBAF inh | PvdQ acylase
Cc1cc(C(=O)COC(=O)c2ccc(O)cc2O)c(C)n1C(C)C | 3 | -12 | 85* | 53* | 61* | -8
O=C(c1sc2cc([N+](=O)[O-])ccc2c1Cl)N1CCCCC1 | -8 | -3 | 9 | -1 | 33 | 8
O=C(C[C@@H]1CC[C@H](NC(=O)Nc2ccc(C(F)(F)F)cc2)[C@H](CO)O1)NCc1cccc(F)c1 | · | · | · | · | -10 | ·
O=c1c2cc(N3CCOCC3)ccc2[nH]c(=S)n1Cc1ccc(Cl)cc1 | 6 | 1 | 60 | · | 54* | 9
Cc1nc(NC(=S)Nc2ccccc2)sc1C | -1 | -4 | 54 | 80* | · | -5
O=C(C1CC1)n1cc(C(=S)N2CCOCC2)c2ccccc21 | 5 | 1 | 5 | · | · | -18
C[C@H]1CN([C@@H](C)CO)C(=O)c2cc(NS(=O)(=O)c3cn(C)cn3)ccc2O[C@@H]1CN(C)S(=O)(=O)c1cccs1 | · | · | · | · | 1 | ·
CO[C@H]1CN(C)C(=O)c2cc(NC(=O)Nc3cccc(Cl)c3)ccc2OC[C@@H](C)N(C(=O)Nc2c(C)noc2C)C[C@@H]1C | · | · | · | · | -1 | ·
O=C(CSC1CCc2ccccc21)NN=Cc1ccco1 (stereo not drawn) | · | · | · | -3 | · | ·
Cc1ccc(-c2nn3c(C)nnc3c3ccccc23)cc1S(=O)(=O)NC(C)(C)CO | ? | 39* | -4 | 2 | 3 | -16
CCCc1cc(C(=O)Nc2ccc(C(C)=O)cc2)no1 | -3 | -2 | 31 | 14 | 6 | -5
Cc1cc(C(=O)CSc2nnnn2C)c(C)n1-c1cccc(F)c1 | -7 | -5 | 98* | · | 17 | -15
Cc1noc(C)c1NC(=O)Nc1ccc2c(c1)C(=O)N([C@H](C)CO)C[C@@H](C)[C@H](CN(C)Cc1ccc(C(F)(F)F)cc1)OCCCC[C@@H](C)O2 | · | · | · | · | -3 | ·
CC1CCc2c(sc(/N=C/N(C)C)c2C#N)C1 (stereo not drawn) | 15 | 1 | 55 | 39* | · | 6
C[C@H](CO)N1C[C@H](C)[C@H](CN(C)Cc2ccncc2)OCCCC[C@H](C)Oc2ccc(NC(=O)Nc3ccc4c(c3)OCO4)cc2C1=O | · | · | · | · | 73* | ·
COc1ccc(S(=O)(=O)N(C)C[C@H]2OCCCC[C@H](C)Oc3ccc(NS(=O)(=O)c4ccc(F)cc4)cc3C(=O)N([C@@H](C)CO)C[C@H]2C)cc1 | · | · | · | · | -4 | ·
S=C(NCCNC(=S)Nc1ccccc1Cl)Nc1ccccc1Cl | · | 6 | -10 | 3 | 0 | -8
CO[C@@H]1CN(C)C(=O)c2cc(NC(C)=O)ccc2OC[C@@H](C)N(Cc2ccc(F)cc2)C[C@@H]1C | · | · | · | · | -3 | ·
CC(C)(C)NC(=O)C(c1ccc(O)cc1)N(Cc1ccc2c(c1)OCO2)C(=O)CCl (stereo not drawn) | 80* | 3 | · | -3 | 3 | ·
Cc1ccc2c(C)c(C(=O)Nc3ccc(S(N)(=O)=O)cc3)oc2c1C | -3 | -1 | 21 | 30* | -3 | 26
O=C(Cc1ccccc1)NNc1c2ccccc2nc2ccccc12 | -4 | 0 | -12 | -2 | · | -24
CC1(C)CN=c2s/c(=C\c3ccc(Cl)cc3)c(=O)n2C1 | 1 | 0 | 117* | -1 | 13 | -4
Cc1cc(NC(=O)c2ccc3c(c2)OCO3)no1 | 0 | -5 | 13 | · | · | 2
Cc1ccc(NC(=O)c2ccc3[nH]c(=O)c(=O)[nH]c3c2)nc1 | 11 | 2 | 13 | 5 | 14 | 14
Cc1ccnc(NC(=O)c2cccc(S(=O)(=O)N3CCCc4ccccc43)c2)c1 | -22 | -12 | 88* | 30 | · | -15
SMILES | Vif inh | Glyco luc inh | MITF act | Wnt bcat act | esBAF inh | PvdQ acylase
O=C(Nc1ccccc1)c1cc(C2CCCN(C(=O)CCc3ccccc3)C2)on1 (stereo not drawn) | -5 | -3 | · | 17 | 64* | ·
COC(=O)[C@H]1C[C@@]2(O)CN(S(=O)(=O)c3ccc(C)cc3)C[C@@]2(OC(=O)NCC2CCCCC2)C[C@H]1C(=O)OC | · | -3 | · | -1 | 52* | ·
CC(C)(C)c1csc(NC(=O)c2ccc3nccnc3c2)n1 | 2 | 1 | 114* | · | · | -5
CN(Cc1cc2ccccc2[nH]c1=O)C(=O)COc1ccccc1 | -4 | 0 | -4 | 50* | · | -9
CNC(=O)C[C@H]1CC[C@H]2[C@@H](COc3ccc(NC(=O)c4cnccn4)cc3C(=O)N2C)O1 | · | · | · | · | 6 | ·
O=C(C[C@H]1C[C@@H]2c3cc(NC(=O)C4CCOCC4)ccc3O[C@@H]2[C@H](CO)O1)NCc1ccncc1 | · | · | · | · | -2 | ·
CCSc1nncn1/N=C/c1ccc(OC)c(OC)c1 | 16 | 0 | · | 1 | 18 | -8
CC(C)CC1C(C#N)=C(N)Oc2n[nH]c(-c3cccs3)c21 (stereo not drawn) | -5 | -2 | · | 37* | 21 | -17
C[C@@H]1CN([C@@H](C)CO)C(=O)c2cc(C3=CCCC3)cnc2O[C@@H]1CN(C)S(C)(=O)=O | · | · | · | · | 2 | ·
Cc1ccccc1NC(=S)N1CCN(Cc2ccc3c(c2)OCO3)CC1 | 2 | 1 | 2 | · | 7 | -19
Cc1ccc(S(=O)(=O)N2CCOCC2)cc1NC(=O)CSc1ncccn1 | 0 | 0 | 1 | -1 | · | 1
O=C(O)c1cc(N/N=C/c2ccc(OCc3ccccc3)cc2)ccc1Cl | -1 | 1 | 58 | 12 | · | 13
Cc1ccc(NC(=O)c2ccc(F)cc2)nc1 | 3 | -2 | 61 | 51* | · | -12
COc1ccc(-c2csc(NC(=O)c3ccco3)n2)cc1 | 0 | 1 | 83* | 18 | 65* | -7
C=CCc1cccc(/C=N/NC(=O)c2ccccc2OC)c1O | -4 | -6 | 14 | 12 | 44* | -2
O=C(COC(=O)c1n[nH]c2ccccc12)NC(=O)NC1CCCC1 | 2 | 0 | 0 | 0 | -9 | -7
O=C(Nc1ccc(Cl)c(Cl)c1)c1cccnc1 | 8 | 2 | · | -1 | 28 | -11
CSc1ccc(/C=N/n2c(C)cc(C)cc2=O)cc1 | 19 | 0 | 87* | -5 | 12 | -12
O=C(Nc1ccccn1)c1ccccc1 | -5 | -1 | 82* | 26 | 26 | -7
Cc1ccc(NC(=O)C2C3CCCCC32)cc1[N+](=O)[O-] (stereo not drawn) | 6 | -1 | 55 | 16 | 42* | -7
COc1ccccc1NC(=O)N[C@H]1CC[C@H](CCNC(=O)Cc2ccccn2)O[C@H]1CO | · | · | · | · | -3 | ·
O=c1c2c3c(sc2nc2n1CCCC2)CCCCC3 | 13 | -2 | 39 | · | · | -6
O=C(NCc1ccc(F)cc1)c1cccs1 | 8 | 1 | 2 | 0 | -5 | 12
COC(=O)c1[nH]c2ccc(Cl)cc2c1NC(=O)Oc1ccccc1 | 19 | 2 | · | 20 | 58* | -17
COc1ccc(-c2cc(=O)c3ccccc3s2)cc1 | -8 | -11 | 40 | 0 | 12 | 41*
NC(=O)CSc1nc(N)c2c3c(sc2n1)CCCCC3 | -8 | 3 | · | · | 55* | -1
Cn1c(SCc2ccccc2Cl)nnc1-c1cnccn1 | 2 | 5 | 80 | · | 68* | 1
O=C(Cn1nnc(-c2cccs2)n1)N1CCOCC1 | 5 | -1 | -8 | 1 | · | 13

Screening data deposited in PubChem by Broad Institute.
